Consider 42 compounds from PubChem BioAssay AID1645882 (National Center for Advancing Translational Sciences (NCATS), 2021).

Several values for one entry are separate records, joined by “and”; a condition that tells them apart may be missing. Identical values can stand only once. The whole screen tested about 16,000 compounds, of which about 120 (0.75%) were called active. Not shown: some 4% with an inconclusive outcome. The call rests on the fitted dose curve; in most records, active means well fitted inhibition curve with a large enough effect; inconclusive means small, poorly fitted or top-dose-only effect; inactive means no such curve, though single readings can be large or run the other way. Shown is part of a subset that was picked to be rich in actives. The source holds several records for some structures; these can differ, active in one and inactive in another.
Potency means the concentration at half of the fitted maximal effect.

Chain of Rap guanine nucleotide exchange factor 3 (Homo sapiens) (O95398 whole entry, looked up): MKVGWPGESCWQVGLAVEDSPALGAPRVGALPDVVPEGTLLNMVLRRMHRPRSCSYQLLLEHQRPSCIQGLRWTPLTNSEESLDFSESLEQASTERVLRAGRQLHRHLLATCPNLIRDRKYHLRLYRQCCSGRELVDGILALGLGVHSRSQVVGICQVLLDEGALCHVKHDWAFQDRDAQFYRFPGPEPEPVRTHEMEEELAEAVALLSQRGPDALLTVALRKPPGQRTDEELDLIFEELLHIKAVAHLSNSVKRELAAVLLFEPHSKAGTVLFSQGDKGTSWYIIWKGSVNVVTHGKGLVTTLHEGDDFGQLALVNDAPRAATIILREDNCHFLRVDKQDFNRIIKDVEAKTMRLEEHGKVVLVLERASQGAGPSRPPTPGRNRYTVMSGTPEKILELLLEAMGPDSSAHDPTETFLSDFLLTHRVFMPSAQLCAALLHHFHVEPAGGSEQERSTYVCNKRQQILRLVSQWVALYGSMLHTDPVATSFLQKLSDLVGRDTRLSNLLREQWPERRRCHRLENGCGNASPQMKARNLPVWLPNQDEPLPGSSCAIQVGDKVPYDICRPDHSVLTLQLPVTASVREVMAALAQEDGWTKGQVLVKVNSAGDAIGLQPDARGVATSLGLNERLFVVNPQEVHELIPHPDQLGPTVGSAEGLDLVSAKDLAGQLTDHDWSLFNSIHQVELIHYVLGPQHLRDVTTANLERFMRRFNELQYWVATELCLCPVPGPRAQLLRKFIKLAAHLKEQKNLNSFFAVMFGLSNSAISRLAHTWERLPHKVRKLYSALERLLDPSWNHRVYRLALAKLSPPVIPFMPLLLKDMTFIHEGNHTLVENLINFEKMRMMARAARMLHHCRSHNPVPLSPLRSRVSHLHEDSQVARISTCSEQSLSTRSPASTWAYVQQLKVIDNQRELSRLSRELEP

The assay addresses Rap guanine nucleotide exchange factor 3 (Homo sapiens) (UniProt O95398). The assay is described as follows: Validation qHTS for antagonist of cAMP-regulated guanine nucleotide exchange factor 3 (EPAC1). Further: nearly all actives have a fitted effect of over 75% in size. Conditions: EPAC1 Rap1B-BODIPY-GDP exchange, fluorescence; series mostly up to 150 µM; activity change, negative = inhibition: at the top concentration. From the text:
Assay Provider (PI): Xiaodong Cheng Ph.D.
The University of Texas Medical Branch, […], TX
In multi-cellular eukaryotic organisms, the effects of cAMP are transduced by two ubiquitously-expressed intracellular cAMP receptors, the classic protein kinase A/cAMP-dependent protein kinase (PKA/cAPK) and the more recently discovered exchange protein directly activated by cAMP/cAMP-regulated guanine nucleotide exchange factor (EPAC/cAMP-GEF). Both PKA and EPAC are ubiquitously expressed in all tissues, and an increase in intracellular cAMP levels will lead to the activation of both PKA and EPAC. Therefore, careful dissections of the individual role and relative contribution of EPAC and PKA within the overall cAMP signaling in various model systems are critical for further elucidating the mechanism of cAMP signaling. To date no EPAC-specific antagonists and agonist, as well as isoform-specific agonists have been reported, and developing EPAC-specific pharmacological probes to determine the physiological functions that EPAC play in the overall cAMP-mediated signaling remains a major challenge within the research field. Furthermore, identified regulators of EPAC may lead to new mechanism-based therapeutic strategies specifically targeting the EPAC / cAMP-signaling components as EPAC has been implicated to play important roles in major human pathological conditions such as diabetes, heart disease, and cancer.
This qHTS will be used to screen the Molecular Libraries Small Molecule Repository (MLSMR) as a concentration-titration series using the NCGC unique quantitative screening (qHTS) platform to find activators for EPAC1. In addition, this assay will also be used as a counterscreen for the EPAC2 qHTS. This fluorescent based assay is developed and validated for EPAC1 that measures exchange using EPAC effector Rap1 complex with BODIPY-GDP, a GDP analog with a tethered fluorophores. Activators are identified by monitoring the change in fluorescence signal as the exchanged free BODIPY-GDP has a reduced fluorescence compared to Rap1-bound BODIPY-GDP. Increase in signal (activation) is the desired outcome for the EPAC1 agonist while no activity in this assay is desired for the EPAC2 agonist counterscreen.
[1] de Rooij, J., Zwartkruis, F. J., Verheijen, M. H., Cool, R. H., Nijman, S. M., Wittinghofer, A., and Bos, J.L. (1998) Nature 396, 474-477.
Briefly, three uL of reagents (100 nM EPAC1, 250 nM RAP1B-BODIPY-GDP, 50 uM GDP) were dispensed into a 1536-well Greiner black solid-bottom medium binding assay plate. Controls and test compounds (23 nL) were transferred to the plate via a Kalypsys pin tool equipped with a 1536-pin array. The plates were centrifuged at 1,000 rpm for 15 seconds followed by 5 minute incubation at room temperature. The assay plates were read at 5 minute intervals for 30 minutes in the ViewLux plate reader using 480nm excitation and 540nm emission filters. The results were normalized to the […] positive control ATA and DMSO.
In general terms: Quantitative high-throughput screening tests each substance at several concentrations.
For the compound `COc1cc(O)c(C(=O)c2ccccc2)cc1S(=O)(=O)O`, the “activity change, negative = inhibition” value was 21.5% (inactive).

On to `N#C/C(=C\c1ccc(O)c(O)c1)C(=O)NCCCCc1ccccc1`, for which the Potency is 100 µM (active).

Turning to `O=c1c(O)cc(C2Oc3cc(O)cc(O)c3CC2O)cc2c(C3Oc4cc(O)cc(O)c4CC3O)cc(O)c(O)c12` (configuration not stated), the Potency was 39.8 µM (active).

As for `O=C1c2c(O)cccc2[C@@H]([C@@H]2O[C@H](CO)[C@@H](O)[C@H](O)[C@H]2O)c2cc(CO)cc(O)c21`, the “activity change, negative = inhibition” value is 4% (inactive).

With `COc1ccc(-c2nc3cnc(N4CCN(C)CC4)nc3n(-c3ccc(OC)cc3)c2=O)cc1`, the “activity change, negative = inhibition” value is 19% (inactive).

As to `Nc1nc2c(nc(Br)n2C2OC3COP(=O)(O)O[C@@H]3C2O)c(=O)[nH]1` (some centres not stated), the “activity change, negative = inhibition” value was 0% [at 75.8 µM] (inactive).

In the case of `O=C(O)c1cc2ccccc2c(Cc2c(O)c(C(=O)O)cc3ccccc23)c1O`, the Potency is 50.1 µM (active).

For `CN(C)c1ccc(/C=C2/C(=O)Nc3ccccc32)cc1`, the “activity change, negative = inhibition” value is -18.9% (inactive).

`Cc1ncc2c(c1CNC(=O)c1ccc3c(c1)OCO3)CCN(C(=O)c1cccc(-n3cccn3)c1)C2`: the “activity change, negative = inhibition” value was 6.43% (inactive).

As to `COc1ccc(C(=O)CC(=O)c2ccc(C(C)(C)C)cc2)cc1`, the Potency is 79.4 µM (active).

Take `CCC(=O)c1c(O)cc(O)cc1O`: the “activity change, negative = inhibition” value was 18.2% (inactive).

Consider `CN(Cc1cnc2ccccn12)C1CCN(c2cccc(NC(=O)c3cccnc3)c2)CC1`, for which the “activity change, negative = inhibition” value was -5.71% (inactive).

With `Clc1ccc2ncnc(NCc3ccc4c(c3)OCO4)c2c1`, the “activity change, negative = inhibition” value is 14.1% [at 201 µM] (inactive).

For `O=C(Nc1cc(C(=O)Nc2ccc(S(=O)(=O)O)cc2S(=O)(=O)O)cc(C(=O)Nc2ccc(S(=O)(=O)O)cc2S(=O)(=O)O)c1)Nc1cc(C(=O)Nc2ccc(S(=O)(=O)O)cc2S(=O)(=O)O)cc(C(=O)Nc2ccc(S(=O)(=O)O)cc2S(=O)(=O)O)c1`, the Potency is 15.8 µM (active).

Take `C=C1c2c(Cl)ccc(O)c2C(O)=C2C(=O)[C@]3(O)C(O)=C(C(N)=O)C(=O)C(N(C)C)C3C(O)C12` (some centres not stated): the “activity change, negative = inhibition” value is -0.56% (inactive).

Consider `Nc1cc(N)cc(N)c1`, for which the Potency was 44.7 µM (active).

As to `COC(=O)C[C@H]1c2ccccc2S(=O)(=O)N1Cc1ccc(OC)cc1`, the “activity change, negative = inhibition” value was 8.68% (inactive).

Regarding `Nc1ncnc2c1nc(Br)n2C1CC(O)C(CO)O1` (configuration not stated), the “activity change, negative = inhibition” value is 22.2% (inactive).

As to `CC#CCC(C)[C@H](O)/C=C/[C@@H]1[C@H]2c3cccc(CCCC(=O)O)c3O[C@H]2C[C@H]1O` (some centres not stated), the “activity change, negative = inhibition” value is 7.01% (inactive).

`C[C@@H](NC(=O)/C(C#N)=C/c1ccc(O)c(O)c1)c1ccccc1`: the Potency entry was “inactive”.

As to `O=c1c(O)c(-c2cc(O)c(O)c(O)c2)oc2cc(O)cc(O)c12`, the Potency was 35.5 µM (active) and 39.8 µM (active) and inactive.

As to `CC(C)c1ccc(CN2CCC3(CCC(CNC(=O)c4ccn(C)n4)O3)CC2)cc1` (configuration not stated), the “activity change, negative = inhibition” value was 19.7% (inactive).

Take `N#C/C(=C\c1ccc(O)c(O)c1)C(=O)Nc1ccccc1`: the Potency is 79.4 µM (active) and inactive.

Regarding `CCCc1c(OCCCOc2ccc(OCC(=O)O)cc2)ccc(C(C)=O)c1O`, the “activity change, negative = inhibition” value is -6.37% [at 75.8 µM] (inactive).

On to `Cc1ccc(-c2ccnc(-n3ncc(C(=O)NCCN4CCOCC4)c3C3CC3)n2)o1`, for which the “activity change, negative = inhibition” value is 0.535% (inactive).

As for `COC(=O)C[C@](O)(CCCC(C)(C)O)C(=O)O[C@@H]1C(OC)=CC23CCCN2CCc2cc4c(cc2[C@H]13)OCO4` (some centres not stated), the “activity change, negative = inhibition” value is 23.6% (inactive).

`N[C@@H](Cc1ccc(O)c(I)c1)C(=O)O`: the “activity change, negative = inhibition” value was -7.65% [at 75.8 µM] (inactive).

Turning to `CCCCCCCCCCCCC(O)C(=O)O` (configuration not stated), the “activity change, negative = inhibition” value was -12.9% [at 15.3 µM] (inactive).

Consider `CCC1CN(CC(=O)NC(C)c2c(C)nn(C)c2C)Cc2cc(OC)ccc2O1` (configuration not stated), for which the “activity change, negative = inhibition” value was 5.2% (inactive).

As to `N#C/C(=C\c1ccc(O)c(O)c1)C(=O)NCc1ccccc1`, the Potency entry was “inactive”.

In the case of `O=C1C=CC2=C3c4cc(O)c(O)cc4CC3(O)COC2=C1O` (configuration not stated), the Potency was 56.2 µM (active) and 25.1 µM (active).

For `COc1cc(/C=C/C(=O)c2cccs2)cc(OC)c1OC`, the “activity change, negative = inhibition” value was -2.5% (inactive).

With `N#C/C(=C\c1ccc(O)c(O)c1)C(=O)NCCc1ccccc1`, the “activity change, negative = inhibition” value was 47.2% [at 75.8 µM] (inactive).

With `Cc1ccc2c(c1)CN(CCC(=O)NCc1cc(C)n(C)n1)CC(C)O2` (configuration not stated), the “activity change, negative = inhibition” value was 5.77% (inactive).

As to `CC(=O)N[C@@H](Cc1c[nH]c2ccccc12)C(=O)O`, the “activity change, negative = inhibition” value was 5.4% (inactive).

`Oc1cc(O)c2c(c1)OC(c1cc(O)c(O)c(O)c1)C(O)C2` (configuration not stated): the “activity change, negative = inhibition” value is -8.05% (inactive).

On to `CO[C@@H]1[C@@H](O[C@@H]2O[C@H](C)[C@@H](O[C@H]3C[C@@](C)(O)[C@@H](O)[C@H](C)O3)[C@H](N(C)C)[C@H]2O)[C@@H](CC=O)C[C@@H](C)[C@@H](O[C@@H]2CC[C@H](N(C)C)[C@@H](C)O2)/C=C/C=C/C[C@@H](C)OC(=O)C[C@H]1OC(C)=O`, for which the “activity change, negative = inhibition” value was 52.5% (inactive).

In the case of `COc1cc(C(=O)NS(=O)(=O)c2ccccc2C)ccc1Cc1cn(C)c2ccc(NC(=O)OC3CCCC3)cc12`, the Potency was 89.1 µM (active).

Regarding `CCCN1CCC(=O)N([C@H](CO)Cc2ccccc2)CC1`, the “activity change, negative = inhibition” value was 7.95% (inactive).

Regarding `N#C/C(=C\c1ccc(O)c(O)c1)C(=O)OCCc1cccs1`, the Potency was 39.8 µM (active).

Consider `COc1ccc(C(C)=O)cc1`, for which the “activity change, negative = inhibition” value is 18.3% (inactive).

Take `CCCCC(CC)COC(=O)c1ccccc1O` (configuration not stated): the “activity change, negative = inhibition” value was 24.3% (inactive).
